Experimental data reported in the supplement of paper PMC11732987, “Enantioselective OTUD7B fragment discovery through chemoproteomics screening and high-throughput optimisation” (Communications Chemistry, 2025).

Experiments:
Test in all cases: log2 ratio of Biotin-Ahx-Ub-VS probe labelling (fragment/DMSO); higher = less target engagement (more negative = stronger competition), active = hit call of the paper (q ≤ 0.05, log2 ratio ≤ -1)
Conditions in all cases: compound concentration: 200 uM; treatment time: 3 h
[1] = target: T1, USP19 (UniProt O94966)
T1 sequence (whole entry): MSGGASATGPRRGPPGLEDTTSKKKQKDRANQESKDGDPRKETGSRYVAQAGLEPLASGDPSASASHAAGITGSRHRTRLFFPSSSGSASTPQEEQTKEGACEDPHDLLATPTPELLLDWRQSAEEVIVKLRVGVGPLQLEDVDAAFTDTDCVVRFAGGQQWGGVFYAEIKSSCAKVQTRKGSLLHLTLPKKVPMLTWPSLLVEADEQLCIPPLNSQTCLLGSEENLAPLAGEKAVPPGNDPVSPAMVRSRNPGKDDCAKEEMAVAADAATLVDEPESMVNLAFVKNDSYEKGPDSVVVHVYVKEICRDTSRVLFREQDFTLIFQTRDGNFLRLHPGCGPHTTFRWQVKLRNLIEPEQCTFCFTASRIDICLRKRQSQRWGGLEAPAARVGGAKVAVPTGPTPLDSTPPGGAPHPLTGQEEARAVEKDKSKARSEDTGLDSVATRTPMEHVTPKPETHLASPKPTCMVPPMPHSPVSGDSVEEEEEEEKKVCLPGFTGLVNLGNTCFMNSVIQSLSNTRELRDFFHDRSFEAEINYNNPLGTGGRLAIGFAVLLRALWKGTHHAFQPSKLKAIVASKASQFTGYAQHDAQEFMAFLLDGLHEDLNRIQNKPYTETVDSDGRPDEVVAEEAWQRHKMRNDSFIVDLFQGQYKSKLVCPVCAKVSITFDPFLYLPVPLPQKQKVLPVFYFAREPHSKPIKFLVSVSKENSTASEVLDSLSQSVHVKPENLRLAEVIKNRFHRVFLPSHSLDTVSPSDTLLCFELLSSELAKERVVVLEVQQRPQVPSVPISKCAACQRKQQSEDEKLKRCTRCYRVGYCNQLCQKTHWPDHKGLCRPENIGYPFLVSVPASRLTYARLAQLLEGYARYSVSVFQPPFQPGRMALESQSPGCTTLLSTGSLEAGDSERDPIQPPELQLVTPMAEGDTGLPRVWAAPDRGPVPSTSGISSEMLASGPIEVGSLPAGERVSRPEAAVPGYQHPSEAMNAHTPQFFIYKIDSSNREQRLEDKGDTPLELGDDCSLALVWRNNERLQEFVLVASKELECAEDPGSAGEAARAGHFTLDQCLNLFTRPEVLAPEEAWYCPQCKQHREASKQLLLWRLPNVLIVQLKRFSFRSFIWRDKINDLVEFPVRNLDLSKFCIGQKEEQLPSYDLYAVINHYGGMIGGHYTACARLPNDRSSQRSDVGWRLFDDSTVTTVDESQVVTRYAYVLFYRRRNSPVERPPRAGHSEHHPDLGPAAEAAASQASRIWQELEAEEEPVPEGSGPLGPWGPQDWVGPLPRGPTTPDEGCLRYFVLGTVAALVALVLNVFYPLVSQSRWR
Method in brief: (§1)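 Labelled DUBs from HEK293T lysate were NeutrAvidin-enriched, digested with LysC and trypsin, and run by diaPASEF LC-MS/MS. Before that, each 495 µg sample in Tris/CHAPS/IGEPAL buffer with protease inhibitors was treated in triplicate with fragment at 200 µM or vehicle for 3 h, then with Biotin-Ahx-Ub-VS at 0.5 µM final for 1 h. Values are average log2 ratios of fragment over vehicle by unpaired t-test, based on global-median-normalised Spectronaut label-free quantities from proteins with ≥2 unique peptides.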

[2] = target: T2, USP22 (UniProt Q9UPT9)
T2 sequence (whole entry): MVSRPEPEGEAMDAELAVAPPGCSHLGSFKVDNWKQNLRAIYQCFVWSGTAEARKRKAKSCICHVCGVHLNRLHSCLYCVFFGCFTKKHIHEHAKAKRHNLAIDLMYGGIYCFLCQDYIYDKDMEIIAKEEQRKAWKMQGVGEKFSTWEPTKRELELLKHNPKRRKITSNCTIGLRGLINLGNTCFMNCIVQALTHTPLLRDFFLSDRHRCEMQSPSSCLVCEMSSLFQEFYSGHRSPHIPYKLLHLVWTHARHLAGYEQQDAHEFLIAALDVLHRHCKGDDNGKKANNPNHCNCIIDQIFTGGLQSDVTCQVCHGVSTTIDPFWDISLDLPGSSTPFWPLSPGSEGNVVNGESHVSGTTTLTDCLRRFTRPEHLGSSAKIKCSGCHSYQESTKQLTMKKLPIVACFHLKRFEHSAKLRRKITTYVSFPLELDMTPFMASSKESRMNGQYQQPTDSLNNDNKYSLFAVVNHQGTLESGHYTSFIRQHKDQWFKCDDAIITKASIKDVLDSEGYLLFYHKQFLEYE
Method in brief: as §1

[3] = target: USP24 (UniProt Q9UPU5)
Sequence of USP24 (Q9UPU5 whole entry): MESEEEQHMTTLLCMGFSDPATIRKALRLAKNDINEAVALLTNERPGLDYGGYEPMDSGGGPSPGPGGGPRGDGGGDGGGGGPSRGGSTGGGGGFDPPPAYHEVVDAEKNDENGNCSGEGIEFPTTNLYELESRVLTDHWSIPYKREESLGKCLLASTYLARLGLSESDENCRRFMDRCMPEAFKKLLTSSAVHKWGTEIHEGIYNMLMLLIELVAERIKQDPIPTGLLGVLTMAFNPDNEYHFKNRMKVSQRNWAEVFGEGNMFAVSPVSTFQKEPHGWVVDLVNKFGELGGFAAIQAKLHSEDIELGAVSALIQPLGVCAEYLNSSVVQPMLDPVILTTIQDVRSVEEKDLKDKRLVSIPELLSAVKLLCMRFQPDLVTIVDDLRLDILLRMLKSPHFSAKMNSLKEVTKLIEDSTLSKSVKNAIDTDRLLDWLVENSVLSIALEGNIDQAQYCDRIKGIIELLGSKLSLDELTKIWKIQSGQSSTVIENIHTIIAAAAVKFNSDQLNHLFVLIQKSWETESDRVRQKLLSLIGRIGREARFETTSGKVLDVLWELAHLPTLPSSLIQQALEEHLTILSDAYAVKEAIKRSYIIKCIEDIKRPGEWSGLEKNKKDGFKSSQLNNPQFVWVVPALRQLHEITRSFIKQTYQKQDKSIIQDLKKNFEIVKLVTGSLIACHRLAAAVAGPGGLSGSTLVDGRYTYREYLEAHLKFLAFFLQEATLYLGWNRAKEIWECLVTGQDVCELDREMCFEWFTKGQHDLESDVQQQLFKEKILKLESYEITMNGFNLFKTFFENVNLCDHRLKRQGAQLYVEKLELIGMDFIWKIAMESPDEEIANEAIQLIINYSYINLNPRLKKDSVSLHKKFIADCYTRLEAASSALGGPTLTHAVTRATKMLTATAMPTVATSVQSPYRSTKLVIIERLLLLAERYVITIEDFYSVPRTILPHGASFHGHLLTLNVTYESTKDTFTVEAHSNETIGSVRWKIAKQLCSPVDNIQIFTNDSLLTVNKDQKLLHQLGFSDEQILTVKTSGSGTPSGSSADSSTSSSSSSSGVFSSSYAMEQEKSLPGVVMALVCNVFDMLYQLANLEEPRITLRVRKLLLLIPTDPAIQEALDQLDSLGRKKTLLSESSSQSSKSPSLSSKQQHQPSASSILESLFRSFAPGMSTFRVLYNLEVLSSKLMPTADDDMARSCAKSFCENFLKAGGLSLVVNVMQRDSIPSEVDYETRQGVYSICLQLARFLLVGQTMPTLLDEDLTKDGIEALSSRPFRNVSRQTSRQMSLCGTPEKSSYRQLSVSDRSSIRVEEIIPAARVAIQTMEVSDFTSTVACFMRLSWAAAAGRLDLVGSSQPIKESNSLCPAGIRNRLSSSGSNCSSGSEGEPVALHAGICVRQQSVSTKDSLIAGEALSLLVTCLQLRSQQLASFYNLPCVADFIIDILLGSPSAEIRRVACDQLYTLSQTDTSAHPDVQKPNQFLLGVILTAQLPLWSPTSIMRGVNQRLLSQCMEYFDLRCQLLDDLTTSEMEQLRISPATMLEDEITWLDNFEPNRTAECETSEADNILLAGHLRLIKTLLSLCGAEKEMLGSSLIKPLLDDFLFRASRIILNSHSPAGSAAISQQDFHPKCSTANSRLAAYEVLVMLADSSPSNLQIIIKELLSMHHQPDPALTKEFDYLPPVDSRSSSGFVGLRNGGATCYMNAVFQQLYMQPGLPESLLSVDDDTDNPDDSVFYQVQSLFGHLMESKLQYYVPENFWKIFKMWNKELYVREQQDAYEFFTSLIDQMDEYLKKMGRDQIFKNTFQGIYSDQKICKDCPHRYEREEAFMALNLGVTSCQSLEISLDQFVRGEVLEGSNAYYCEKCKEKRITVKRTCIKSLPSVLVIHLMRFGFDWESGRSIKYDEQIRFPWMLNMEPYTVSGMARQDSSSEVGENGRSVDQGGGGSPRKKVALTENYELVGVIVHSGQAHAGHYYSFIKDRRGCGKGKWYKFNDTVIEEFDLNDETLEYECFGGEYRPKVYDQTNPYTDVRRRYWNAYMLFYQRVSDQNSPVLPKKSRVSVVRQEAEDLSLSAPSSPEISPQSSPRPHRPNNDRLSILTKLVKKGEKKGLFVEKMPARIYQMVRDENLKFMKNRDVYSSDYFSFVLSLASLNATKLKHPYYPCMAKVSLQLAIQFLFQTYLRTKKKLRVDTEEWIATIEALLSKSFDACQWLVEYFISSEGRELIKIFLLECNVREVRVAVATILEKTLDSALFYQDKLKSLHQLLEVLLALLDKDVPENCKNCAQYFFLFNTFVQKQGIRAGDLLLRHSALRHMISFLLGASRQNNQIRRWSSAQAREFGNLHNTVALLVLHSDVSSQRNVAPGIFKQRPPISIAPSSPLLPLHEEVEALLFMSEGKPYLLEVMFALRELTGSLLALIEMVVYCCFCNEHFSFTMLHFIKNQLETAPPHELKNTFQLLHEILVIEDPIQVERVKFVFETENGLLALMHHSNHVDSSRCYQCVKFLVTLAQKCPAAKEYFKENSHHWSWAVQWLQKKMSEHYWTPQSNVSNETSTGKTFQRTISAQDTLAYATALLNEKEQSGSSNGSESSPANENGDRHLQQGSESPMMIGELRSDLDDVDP
Method in brief: as §1

[4] = target: T3, USP25 (UniProt Q9UHP3)
T3 sequence (whole entry): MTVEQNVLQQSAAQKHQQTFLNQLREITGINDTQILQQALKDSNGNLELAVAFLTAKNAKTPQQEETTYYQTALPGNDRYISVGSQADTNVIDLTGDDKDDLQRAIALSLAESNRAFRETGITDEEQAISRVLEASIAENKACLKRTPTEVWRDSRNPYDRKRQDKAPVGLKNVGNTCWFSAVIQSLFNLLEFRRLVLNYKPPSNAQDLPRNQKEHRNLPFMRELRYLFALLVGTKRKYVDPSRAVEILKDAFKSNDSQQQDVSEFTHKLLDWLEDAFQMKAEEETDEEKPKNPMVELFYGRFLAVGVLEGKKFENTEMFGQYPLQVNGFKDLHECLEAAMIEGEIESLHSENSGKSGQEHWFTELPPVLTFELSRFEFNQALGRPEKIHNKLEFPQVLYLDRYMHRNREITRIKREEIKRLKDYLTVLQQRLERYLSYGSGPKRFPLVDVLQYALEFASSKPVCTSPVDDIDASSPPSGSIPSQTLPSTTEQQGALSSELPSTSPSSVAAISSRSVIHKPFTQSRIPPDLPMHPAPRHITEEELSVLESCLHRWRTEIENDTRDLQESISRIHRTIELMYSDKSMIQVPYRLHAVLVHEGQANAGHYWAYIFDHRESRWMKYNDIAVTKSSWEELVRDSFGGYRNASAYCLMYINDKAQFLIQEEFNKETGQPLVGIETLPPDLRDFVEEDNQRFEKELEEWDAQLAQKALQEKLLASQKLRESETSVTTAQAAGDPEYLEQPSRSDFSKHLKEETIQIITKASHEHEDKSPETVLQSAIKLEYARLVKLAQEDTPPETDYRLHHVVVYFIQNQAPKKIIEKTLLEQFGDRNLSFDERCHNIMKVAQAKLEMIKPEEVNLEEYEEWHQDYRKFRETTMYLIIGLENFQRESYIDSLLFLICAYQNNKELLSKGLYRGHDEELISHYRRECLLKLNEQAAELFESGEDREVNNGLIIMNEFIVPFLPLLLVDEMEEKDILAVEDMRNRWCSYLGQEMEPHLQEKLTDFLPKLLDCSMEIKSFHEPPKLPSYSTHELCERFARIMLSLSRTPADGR
Method in brief: as §1

[5] = target: T4, USP28 (UniProt Q96RU2)
T4 sequence (whole entry): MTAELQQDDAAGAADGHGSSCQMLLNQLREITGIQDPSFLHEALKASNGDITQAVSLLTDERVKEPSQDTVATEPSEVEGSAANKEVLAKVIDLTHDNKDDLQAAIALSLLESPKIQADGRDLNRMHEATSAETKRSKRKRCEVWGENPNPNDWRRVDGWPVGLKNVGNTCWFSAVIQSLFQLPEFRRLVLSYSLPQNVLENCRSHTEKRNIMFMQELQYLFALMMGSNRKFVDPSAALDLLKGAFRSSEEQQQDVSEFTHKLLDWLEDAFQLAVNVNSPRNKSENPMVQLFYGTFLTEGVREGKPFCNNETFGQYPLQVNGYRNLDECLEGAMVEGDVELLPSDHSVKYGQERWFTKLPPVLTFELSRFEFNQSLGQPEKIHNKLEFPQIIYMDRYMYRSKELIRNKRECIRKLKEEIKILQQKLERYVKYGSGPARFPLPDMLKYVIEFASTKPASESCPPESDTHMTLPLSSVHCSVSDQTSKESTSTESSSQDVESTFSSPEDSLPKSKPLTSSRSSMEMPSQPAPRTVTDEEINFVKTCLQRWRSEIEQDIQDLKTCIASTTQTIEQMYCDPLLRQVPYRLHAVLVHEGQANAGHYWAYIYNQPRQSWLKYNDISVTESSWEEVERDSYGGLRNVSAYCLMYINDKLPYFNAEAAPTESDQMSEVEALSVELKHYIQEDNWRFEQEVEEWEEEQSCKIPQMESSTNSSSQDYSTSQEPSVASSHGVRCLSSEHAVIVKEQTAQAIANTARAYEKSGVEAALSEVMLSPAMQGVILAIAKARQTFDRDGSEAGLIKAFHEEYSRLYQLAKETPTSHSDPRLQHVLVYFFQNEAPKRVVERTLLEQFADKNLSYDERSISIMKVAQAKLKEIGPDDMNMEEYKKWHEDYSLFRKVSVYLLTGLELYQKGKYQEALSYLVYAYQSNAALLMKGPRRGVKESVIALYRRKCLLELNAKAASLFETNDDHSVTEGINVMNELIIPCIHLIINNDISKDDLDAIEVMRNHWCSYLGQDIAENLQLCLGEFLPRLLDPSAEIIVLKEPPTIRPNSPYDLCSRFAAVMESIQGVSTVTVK
Method in brief: as §1

Measured: log2 ratio of Biotin-Ahx-Ub-VS probe labelling

O=C(CCl)NCc1cccc(F)c1
inactive: [1] -0.000373 | [2] -0.171 | [3] -0.154 | [4] -0.362 | [5] -0.556
